The structures appear in SMILES notation. Records with an inconclusive call do not appear. Active and inactive are the calls of the source. Rule for the calls, unless noted: active = hit-call score of the fitted dose curve at least 0.9, where 1 is the maximum; inactive = score below 0.9.

Assay [1] concerns the target Myc proto-oncogene protein (Homo sapiens) (UniProt P01106). As to the kind of experiment: ATG_Myc_CIS: Attagene CIS-FACTORIAL HepG2 Assay for human Myelocytomatosis (Myc) Proto-Oncogene Transcription Factor (AID 2282990). The following applies: HepG2, Attagene cis-reporter transcription factor activity; actives raise or lower the signal. The gist of the method:
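HepG2 cells transiently transfected with multiple cis-promoter-driven reporter transcription units, so endogenous TF activity is read. After 24 h compound exposure, reporter mRNA was quantified by RT-PCR, 6-FAM labelling, HpaI digestion and capillary electrophoresis; bidirectional fit versus DMSO.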

A short description of assay [2]: ATG_NRF2_ARE_CIS: Attagene CIS-FACTORIAL HepG2 Assay for human Nuclear Factor Erythroid 2 Related Factor 2 (NFR2) response to Antioxidant Response Elements (ARE) (AID 2282992). As to conditions: HepG2 Attagene ARE/NRF2 reporter, transcription factor activity; actives raise or lower the signal. The gist of the method: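 Using transiently transfected HepG2 cells exposed for 24 h, reporter mRNA levels were determined by RT-PCR with fluorescent primer extension and capillary electrophoresis, analysed for gain or loss of signal against DMSO.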

Assay [3] can be described thus: ATG_Oct_MLP_CIS: Attagene CIS-FACTORIAL HepG2 Assay for human Octamer-Binding Transcription Factor (Oct) (AID 2282993). As to conditions: HepG2 Attagene cis-factorial Oct reporter, mRNA; actives raise or lower the signal. The gist of the method: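 Multiplexed cis-reporter assay in human liver HepG2 cells, 24 h incubation. Reporter RNA amplified and labelled, then resolved by capillary electrophoresis; DMSO serves as negative control and baseline.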

The target of assay [4] is Cellular tumor antigen p53 (Homo sapiens) (UniProt P04637). The assay is described as follows: ATG_p53_CIS: Attagene CIS-FACTORIAL HepG2 Assay for human p53 Transcription Factor (AID 2282994). The following applies: HepG2 p53 cis-element reporter, Attagene mRNA; actives raise or lower the signal. The procedure, abridged: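 In HepG2 cells, reporter transcription units under cis-regulatory promoters were transiently introduced. Following 24 h treatment, RNA was processed to labelled, digested cDNA fragments read by capillary electrophoresis; fitting was bidirectional versus DMSO.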
Cellular tumor antigen p53 (Homo sapiens), sequence (P04637 whole entry, looked up, the tested form may be a part): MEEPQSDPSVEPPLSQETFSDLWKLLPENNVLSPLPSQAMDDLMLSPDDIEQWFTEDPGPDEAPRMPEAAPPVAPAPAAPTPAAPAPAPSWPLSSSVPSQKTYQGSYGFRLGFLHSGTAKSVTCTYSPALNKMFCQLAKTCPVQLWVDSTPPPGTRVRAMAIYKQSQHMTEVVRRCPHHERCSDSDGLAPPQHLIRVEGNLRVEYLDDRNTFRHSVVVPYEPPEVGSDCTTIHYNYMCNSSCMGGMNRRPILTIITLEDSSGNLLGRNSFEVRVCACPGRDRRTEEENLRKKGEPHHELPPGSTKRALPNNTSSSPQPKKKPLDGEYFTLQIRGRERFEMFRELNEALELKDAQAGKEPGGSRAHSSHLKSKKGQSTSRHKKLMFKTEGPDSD

For assay [5], the target named is human Peroxisome Proliferator-activated Receptor delta (PPARd), PPARD (gene 5467) (UniProt Q03181). The assay is described as follows: ATG_PPARd_TRANS: Attagene TRANS-FACTORIAL HepG2 Assay for human Peroxisome Proliferator-activated Receptor delta (PPARd) (AID 2283002; active = hit-call score of the fitted dose curve at least 0.9, where 1 is the maximum). The procedure, abridged:
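HepG2 cells transiently transfected with multiplexed GAL4-UAS reporter units and exogenous chimeric NR-Gal4 proteins; 24 h compound exposure. Reporter mRNA measured by RT-PCR, 6-FAM labelling, HpaI digestion and capillary electrophoresis; gain of signal versus DMSO.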

For assay [6], the target named is human Retinoic Acid Receptor beta (RARb), RARB (gene 5915) (UniProt P10826). As to the kind of experiment: ATG_RARb_TRANS: Attagene TRANS-FACTORIAL HepG2 Assay for human Retinoic Acid Receptor beta (AID 2283004; active = hit-call score of the fitted dose curve at least 0.9, where 1 is the maximum). The procedure, abridged: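 Induction of reporter mRNA from a chimeric RARb-Gal4 construct was measured by RT-PCR, FAM labelling, HpaI digestion and capillary electrophoresis. Measurements followed 24 h compound treatment of transiently transfected human HepG2 liver cells, with DMSO as baseline.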
human Retinoic Acid Receptor beta (RARb), RARB (gene 5915), sequence (P10826 whole entry, looked up, the tested form may be a part): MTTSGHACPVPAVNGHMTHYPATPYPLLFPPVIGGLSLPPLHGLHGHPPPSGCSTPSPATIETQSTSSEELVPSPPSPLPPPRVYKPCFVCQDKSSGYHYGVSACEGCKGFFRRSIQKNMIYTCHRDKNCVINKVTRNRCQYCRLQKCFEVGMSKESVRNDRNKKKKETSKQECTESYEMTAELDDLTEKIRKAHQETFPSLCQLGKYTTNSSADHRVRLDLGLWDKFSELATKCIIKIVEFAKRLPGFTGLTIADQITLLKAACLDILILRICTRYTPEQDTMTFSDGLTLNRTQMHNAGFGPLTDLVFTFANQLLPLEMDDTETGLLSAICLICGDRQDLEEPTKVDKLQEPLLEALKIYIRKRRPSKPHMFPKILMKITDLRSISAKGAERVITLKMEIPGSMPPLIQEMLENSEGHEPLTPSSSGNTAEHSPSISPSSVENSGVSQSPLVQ

The target in assay [7] is Nuclear receptor subfamily 1 group I member 2 (Homo sapiens) (UniProt O75469). As to the kind of experiment: ATG_PXR_TRANS: Attagene TRANS-FACTORIAL HepG2 Assay for human Pregnane X Receptor (PXR) (AID 2283008; active = hit-call score of the fitted dose curve at least 0.9, where 1 is the maximum). The procedure, abridged:
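Multiplexed TRANS reporter panel in HepG2; this component tracks PXR-Gal4-driven reporter mRNA after 24 h dosing, measured by RT-PCR with capillary electrophoresis fluorescence, fitted against DMSO.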

The target of assay [8] is human RAR-related Orphan Receptor gamma (RORg), RORC (gene 6097) (UniProt P51449). As to the kind of experiment: ATG_RORg_TRANS: Attagene TRANS-FACTORIAL HepG2 Assay for human RAR-related Orphan Receptor gamma (RORg) (AID 2283011; active = hit-call score of the fitted dose curve at least 0.9, where 1 is the maximum). The gist of the method:
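Reporter transcripts from a transfected RORg-GAL4 chimera in HepG2 cells were quantified 24 h after dosing by RT-PCR, 6-FAM labelling, HpaI digestion and capillary electrophoresis; increases over DMSO baseline were fitted.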

The nature of assay [9]: BSK_3C_TissueFactor: BioMAP Diversity Plus: 3C Assay for Tissue Factor Biomarker Activity (AID 2282997). The following applies: BioMAP 3C HUVEC, tissue factor biomarker readout; actives raise or lower the signal. The procedure, abridged: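 Tissue factor on primary human umbilical vein endothelium was read by ELISA 24 h after dosing, gain or loss relative to DMSO. Cytotoxicity ran alongside via SRB (0.1%, TCA-fixed, 560 nm).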

A short description of assay [10]: BSK_3C_uPAR: BioMAP Diversity Plus: 3C Assay for Urokinase-type plasminogen activator receptor (uPAR) Biomarker Activity (AID 2282998). As to conditions: BioMAP 3C HUVEC, uPAR biomarker ELISA; actives raise or lower the signal. The procedure, abridged: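 Dose primary human umbilical vein endothelial cells, incubate 24 h, measure cell-surface uPAR by ELISA, then fit the signal in both directions against the DMSO negative control.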
(In general: An ELISA detects its analyte on a solid surface through an enzyme-linked reagent.)

The nature of assay [11]: BSK_3C_VCAM1: BioMAP Diversity Plus: 3C Assay for Vascular cell adhesion molecule 1 (VCAM1) Biomarker Activity (AID 2282999). As to conditions: BioMAP 3C HUVEC, VCAM1 ELISA, cytokine-stimulated; actives raise or lower the signal. The gist of the method:
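Vascular primary endothelium (human umbilical vein) was exposed to chemicals and assayed 24 h later. VCAM-1 levels came from ELISA, with DMSO serving as baseline for bidirectional fitting.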

Assay [12] in a line: BSK_4H_Eotaxin3: BioMAP Diversity Plus: 4H Assay for Eotaxin 3 Biomarker Activity (AID 2283000).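 For outcome: CCL26 protein level quantified by ELISA in parallel with SRB cytotoxicity check.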 The following applies: primary human endothelial cells (HUVEC); actives raise or lower the signal. The gist of the method: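 Human umbilical vein endothelial cells (BSK_4H system) dosed with test chemical; Eotaxin-3 (CCL26) measured by ELISA 24 h after dosing. Bidirectional curve fitting relative to DMSO negative control as baseline.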

Assay [13] addresses human Peroxisome Proliferator-activated Receptor alpha (PPARa), PPARA (gene 5465) (UniProt Q07869). As to the kind of experiment: ATG_PPARa_TRANS: Attagene TRANS-FACTORIAL HepG2 Assay for human Peroxisome Proliferator-activated Receptor alpha (PPARa) (AID 2283001; active = hit-call score of the fitted dose curve at least 0.9, where 1 is the maximum;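 for AC50: potency for gain of reporter signal over DMSO so agonist or activator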). The procedure, abridged:
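Exposure: 24 h, transiently transfected HepG2 cells. Endpoint: GAL4-UAS reporter mRNA, RT-PCR with capillary electrophoresis fluorescence. Baseline: DMSO; increases fitted.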

Read-out in assay [14]: Intercellular Adhesion Molecule 1 (ICAM1), ICAM1 (gene 3383)
The assay is described as follows: BSK_3C_ICAM1: BioMAP Diversity Plus: 3C Assay for Intercellular Adhesion Molecule 1 (ICAM1) Biomarker Activity (AID 2283003). As to conditions: primary human endothelial cells (HUVEC); actives raise or lower the signal. The gist of the method: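 Using DMSO as baseline, bidirectional curve fitting was applied to ICAM-1 ELISA signals from HUVEC in the 3C system, measured 24 h after compound addition.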

A short description of assay [15]: BSK_3C_Proliferation: Cell Proliferation Assessment in the BioMAP Diversity Plus: 3C Assay (AID 2283006).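 For AC50: potency may reflect either rise or fall in cell number versus DMSO.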 As to conditions: primary human endothelial cells (HUVEC). The procedure, abridged: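 Measured here: sulforhodamine B (0.1%) staining of TCA-fixed sub-confluent umbilical vein endothelial cultures 48 h post-dosing, absorbance 560 nm. DMSO served as negative control and baseline; both signal gain and loss were modelled.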

The target of assay [16] is Peroxisome proliferator-activated receptor gamma (Homo sapiens) (UniProt P37231). The assay is described as follows: ATG_PPARg_TRANS: Attagene TRANS-FACTORIAL HepG2 Assay for human Peroxisome Proliferator-activated Receptor-gamma (PPARg) (AID 2283007; active = hit-call score of the fitted dose curve at least 0.9, where 1 is the maximum). The gist of the method: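 Read-out: reporter mRNA induction, detected by fluorescence after RT-PCR and capillary electrophoresis. Transiently transfected human HepG2 liver cells carrying a chimeric NR-Gal4 construct were dosed for 24 h; activity was fitted upward relative to DMSO.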
Peroxisome proliferator-activated receptor gamma (Homo sapiens), sequence (P37231 whole entry, looked up, the tested form may be a part): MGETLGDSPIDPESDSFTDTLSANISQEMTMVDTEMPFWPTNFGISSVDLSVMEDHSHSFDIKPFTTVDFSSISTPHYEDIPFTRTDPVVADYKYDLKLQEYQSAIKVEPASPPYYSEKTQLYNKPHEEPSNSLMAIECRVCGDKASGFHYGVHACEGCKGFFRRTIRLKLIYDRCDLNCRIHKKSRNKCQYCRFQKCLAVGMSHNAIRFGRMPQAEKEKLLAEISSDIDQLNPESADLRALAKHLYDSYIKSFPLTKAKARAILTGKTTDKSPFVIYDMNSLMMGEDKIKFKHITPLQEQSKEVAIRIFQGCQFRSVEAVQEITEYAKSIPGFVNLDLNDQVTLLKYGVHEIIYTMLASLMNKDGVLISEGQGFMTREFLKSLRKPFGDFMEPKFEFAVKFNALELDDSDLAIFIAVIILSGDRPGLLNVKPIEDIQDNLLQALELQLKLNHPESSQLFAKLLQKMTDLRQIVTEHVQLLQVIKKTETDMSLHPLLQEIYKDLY

Assay [17] deals with human RAR-related Orphan Receptor beta (RORb), RORB (gene 6096) (UniProt Q92753). The assay is described as follows: ATG_RORb_TRANS: Attagene TRANS-FACTORIAL HepG2 Assay for human RAR-related Orphan Receptor beta (RORb) (AID 2283010; active = hit-call score of the fitted dose curve at least 0.9, where 1 is the maximum). The procedure, abridged:
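Multiplexed transcription-factor reporter assay: HepG2 cells transiently carrying NR-Gal4/GAL4-UAS constructs, 24 h treatment, mRNA quantified by RT-PCR plus capillary electrophoresis fluorescence; activity scored as induction over DMSO.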

For assay [18], the target named is Retinoic acid receptor alpha (Homo sapiens) (UniProt P10276). As to the kind of experiment: ATG_RARa_TRANS: Attagene TRANS-FACTORIAL HepG2 Assay for human Retinoic Acid Receptor alpha (RARa) (AID 2283005; active = hit-call score of the fitted dose curve at least 0.9, where 1 is the maximum). The gist of the method:
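HepG2 cells transiently transfected with multiple reporter units expressing chimeric RARα-GAL4 fusion, with GAL4-UAS-driven reporters. After 24 h compound exposure, reporter mRNA induction quantified by RT-PCR and capillary electrophoresis with fluorescent labeling; gain-of-signal fitted relative to DMSO control.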

In assay [19] the target is human Retinoic Acid Receptor gamma (RARg), RARG (gene 5916) (UniProt P13631). The assay is described as follows: ATG_RARg_TRANS: Attagene TRANS-FACTORIAL HepG2 Assay for human Retinoic Acid Receptor gamma (RARg) (AID 2283009; active = hit-call score of the fitted dose curve at least 0.9, where 1 is the maximum). The procedure, abridged:
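Gain-of-signal relative to DMSO is reported from fluorescent capillary electrophoresis of RT-PCR reporter products. These came from HepG2 cells expressing transfected RARg-GAL4 chimeras with UAS reporters, harvested 24 h after dosing.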

Myc proto-oncogene protein (Homo sapiens), sequence (P01106 whole entry, looked up): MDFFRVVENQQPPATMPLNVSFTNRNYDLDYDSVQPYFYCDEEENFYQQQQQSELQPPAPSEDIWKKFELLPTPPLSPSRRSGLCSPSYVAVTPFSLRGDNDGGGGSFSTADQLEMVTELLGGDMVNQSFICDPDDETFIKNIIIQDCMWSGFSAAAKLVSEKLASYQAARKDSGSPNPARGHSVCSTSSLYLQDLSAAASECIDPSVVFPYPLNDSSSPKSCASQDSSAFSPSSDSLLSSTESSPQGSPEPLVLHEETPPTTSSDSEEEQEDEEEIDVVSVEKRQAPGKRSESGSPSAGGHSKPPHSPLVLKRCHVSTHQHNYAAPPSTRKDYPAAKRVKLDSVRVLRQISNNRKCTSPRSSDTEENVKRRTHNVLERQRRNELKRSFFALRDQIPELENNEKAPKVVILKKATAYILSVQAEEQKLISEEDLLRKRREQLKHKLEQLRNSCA
Nuclear receptor subfamily 1 group I member 2 (Homo sapiens), sequence (O75469 whole entry, looked up, the tested form may be a part): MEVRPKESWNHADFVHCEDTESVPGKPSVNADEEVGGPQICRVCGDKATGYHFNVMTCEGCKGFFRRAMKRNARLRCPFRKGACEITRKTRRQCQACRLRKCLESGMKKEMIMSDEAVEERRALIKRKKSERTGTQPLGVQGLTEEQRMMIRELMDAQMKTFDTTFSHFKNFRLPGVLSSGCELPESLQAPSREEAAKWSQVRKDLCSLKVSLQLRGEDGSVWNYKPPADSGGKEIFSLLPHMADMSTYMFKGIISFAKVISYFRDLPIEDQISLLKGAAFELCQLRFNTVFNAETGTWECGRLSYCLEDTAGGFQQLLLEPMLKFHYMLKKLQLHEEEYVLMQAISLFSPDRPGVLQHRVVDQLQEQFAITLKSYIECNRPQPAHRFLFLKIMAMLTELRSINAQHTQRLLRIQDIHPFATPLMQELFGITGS
human Peroxisome Proliferator-activated Receptor delta (PPARd), PPARD (gene 5467), sequence (Q03181 whole entry, looked up, the tested form may be a part): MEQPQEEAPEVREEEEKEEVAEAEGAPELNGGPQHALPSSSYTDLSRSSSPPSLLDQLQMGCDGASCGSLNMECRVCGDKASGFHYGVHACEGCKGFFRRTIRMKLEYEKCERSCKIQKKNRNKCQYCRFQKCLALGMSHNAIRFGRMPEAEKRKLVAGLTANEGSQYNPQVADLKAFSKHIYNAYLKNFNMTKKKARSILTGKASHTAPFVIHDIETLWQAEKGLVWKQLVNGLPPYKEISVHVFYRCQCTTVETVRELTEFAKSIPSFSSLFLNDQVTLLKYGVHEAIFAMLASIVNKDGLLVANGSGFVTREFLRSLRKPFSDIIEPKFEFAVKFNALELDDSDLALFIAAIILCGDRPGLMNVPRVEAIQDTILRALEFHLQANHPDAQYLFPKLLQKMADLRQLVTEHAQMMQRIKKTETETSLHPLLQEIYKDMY
human Peroxisome Proliferator-activated Receptor alpha (PPARa), PPARA (gene 5465), sequence (Q07869 whole entry, looked up, the tested form may be a part): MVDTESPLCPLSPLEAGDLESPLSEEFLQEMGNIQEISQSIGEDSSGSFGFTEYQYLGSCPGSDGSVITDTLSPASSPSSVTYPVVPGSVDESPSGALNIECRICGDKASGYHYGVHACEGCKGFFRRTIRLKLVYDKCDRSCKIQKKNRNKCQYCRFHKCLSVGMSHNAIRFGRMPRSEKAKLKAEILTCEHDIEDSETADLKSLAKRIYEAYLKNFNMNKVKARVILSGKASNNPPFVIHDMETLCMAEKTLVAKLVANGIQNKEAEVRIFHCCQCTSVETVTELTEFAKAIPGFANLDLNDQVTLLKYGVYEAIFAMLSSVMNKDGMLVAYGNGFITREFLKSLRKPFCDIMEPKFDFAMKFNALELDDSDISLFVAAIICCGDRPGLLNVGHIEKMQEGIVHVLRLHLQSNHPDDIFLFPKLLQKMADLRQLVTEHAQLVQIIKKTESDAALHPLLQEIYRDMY
human Retinoic Acid Receptor gamma (RARg), RARG (gene 5916), sequence (P13631 whole entry, looked up, the tested form may be a part): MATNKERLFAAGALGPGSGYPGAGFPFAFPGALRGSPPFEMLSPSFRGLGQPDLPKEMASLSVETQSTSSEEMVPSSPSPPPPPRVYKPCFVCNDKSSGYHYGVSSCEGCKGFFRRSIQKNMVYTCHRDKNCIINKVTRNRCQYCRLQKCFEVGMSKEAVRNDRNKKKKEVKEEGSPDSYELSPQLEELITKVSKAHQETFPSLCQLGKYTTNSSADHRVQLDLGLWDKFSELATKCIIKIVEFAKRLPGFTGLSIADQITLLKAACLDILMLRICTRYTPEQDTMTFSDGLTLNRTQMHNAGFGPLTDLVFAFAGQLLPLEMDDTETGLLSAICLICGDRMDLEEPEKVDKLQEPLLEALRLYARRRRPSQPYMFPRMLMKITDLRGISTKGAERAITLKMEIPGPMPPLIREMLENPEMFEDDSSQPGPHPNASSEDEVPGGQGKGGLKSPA
Retinoic acid receptor alpha (Homo sapiens), sequence (P10276 whole entry, looked up, the tested form may be a part): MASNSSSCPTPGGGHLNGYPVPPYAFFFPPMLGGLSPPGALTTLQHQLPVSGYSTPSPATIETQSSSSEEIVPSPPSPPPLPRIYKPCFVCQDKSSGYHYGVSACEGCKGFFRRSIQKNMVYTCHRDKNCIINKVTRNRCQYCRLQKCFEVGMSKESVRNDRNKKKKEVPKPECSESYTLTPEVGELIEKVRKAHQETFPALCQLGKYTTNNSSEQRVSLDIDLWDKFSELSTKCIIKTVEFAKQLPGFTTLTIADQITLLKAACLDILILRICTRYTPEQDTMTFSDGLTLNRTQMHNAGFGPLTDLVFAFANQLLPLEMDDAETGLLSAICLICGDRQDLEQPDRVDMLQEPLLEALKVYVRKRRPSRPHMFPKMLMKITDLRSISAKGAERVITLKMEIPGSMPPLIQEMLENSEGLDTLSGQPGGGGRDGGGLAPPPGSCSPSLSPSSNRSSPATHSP
human RAR-related Orphan Receptor beta (RORb), RORB (gene 6096), sequence (Q92753 whole entry, looked up, the tested form may be a part): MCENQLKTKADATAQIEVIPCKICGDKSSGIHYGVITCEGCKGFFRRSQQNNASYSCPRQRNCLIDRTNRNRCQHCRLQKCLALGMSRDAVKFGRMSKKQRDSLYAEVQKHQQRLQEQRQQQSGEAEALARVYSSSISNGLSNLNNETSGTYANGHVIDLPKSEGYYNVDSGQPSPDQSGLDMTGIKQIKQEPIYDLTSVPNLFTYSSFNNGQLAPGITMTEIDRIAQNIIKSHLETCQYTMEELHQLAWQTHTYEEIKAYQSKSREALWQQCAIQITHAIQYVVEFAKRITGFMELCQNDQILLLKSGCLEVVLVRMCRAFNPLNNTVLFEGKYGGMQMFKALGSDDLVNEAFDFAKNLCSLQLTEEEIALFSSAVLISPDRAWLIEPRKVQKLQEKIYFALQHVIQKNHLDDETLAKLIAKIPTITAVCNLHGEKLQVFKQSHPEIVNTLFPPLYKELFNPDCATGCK

With `Cc1ncc([N+](=O)[O-])n1CCO`, the compound was called inactive in assay [1], in assay [2], in assay [3], in assay [4], in [5] and in assay [6]. Besides, the compound was called inactive in [7] and in assay [8].

For the compound `C=C(C)C(=O)OCCOCCOCCOCCOC(=O)C(=C)C`, the call in [1], in assay [3], in [4], in [9], in assay [10] and in assay [11] was inactive. The outcome in assay [12], in assay [13], in assay [5], in assay [14], in assay [15] and in assay [7] was inactive. In assay [2], the concentration at half-maximal activity (AC50) (as a rule, the concentration giving half of the maximal activity seen) is 69.7 µM (active).

For `CCCC[O][Al]([O]CCCC)[O]CCCC`, the call in assay [1], in assay [2], in assay [3] and in assay [4] was inactive.

For the compound `CCCCCC(C)=O`, the result in assay [1], in [2], in [3], in assay [4], in assay [16] and in assay [7] was inactive. The compound was called inactive in assay [8].

As for `O=C1OC(=O)c2c(Cl)c(Cl)c(Cl)c(Cl)c21`, the compound was classed as inactive in assay [1], in assay [2], in [3], in [4], in assay [5] and in assay [6].

Turning to `CCCOCCO`, the outcome in [1], in assay [2], in [3], in [4], in assay [13] and in assay [6] was inactive. Besides, the call in assay [16] and in assay [17] was inactive.

Take `CCc1ncc(C)[nH]1`: the outcome in [1], in [2], in [3], in assay [4], in assay [5] and in assay [7] was inactive.

Consider `CC(C=O)Cc1ccc(C(C)(C)C)cc1` (stereo unspecified), for which the call in assay [1], in assay [3], in [4] and in assay [5] was inactive. The AC50 in assay [2] was 26.4 µM (active); in assay [9] it was 31.1 µM (active); in assay [10] it was 32.9 µM (active); in assay [11], 36.4 µM (active); in assay [12], 36 µM (active); in assay [13] it was 40.7 µM (active). Also, the AC50 in assay [14] is 31.1 µM (active); in assay [15], 30.9 µM (active); in assay [16], 79.1 µM (active); in [7] it was 23.1 µM (active).

On to `CN(c1nccc(=O)[nH]1)C1CCN(c2nc3ccccc3n2Cc2ccc(F)cc2)CC1`, for which the result in [1], in assay [2], in [3], in assay [9], in [11] and in assay [12] was inactive. For the same compound, the outcome in assay [14], in assay [6], in assay [18], in assay [15], in assay [7] and in assay [19] was inactive. Besides, the AC50 in assay [10] was 1.84 µM (active).

On to `COc1cc(Cl)c(OC)cc1N`, for which the compound was classed as inactive in assay [1], in assay [2], in assay [3], in [9], in assay [10] and in assay [11]. Moreover, the result in assay [12], in [13], in assay [5], in [14], in assay [6] and in assay [18] was inactive. Further, the result in [15], in assay [7] and in assay [19] was inactive.

For `O=[N+]([O-])c1ccc(O)cc1C(F)(F)F`, the compound was classed as inactive in assay [1], in assay [4], in assay [13], in assay [5], in assay [6] and in [18]. Besides, the call in [7], in assay [19] and in assay [17] was inactive. Also, the half-maximal activity concentration (AC50) in assay [2] is 52.8 µM (active); in assay [3] it was 55.2 µM (active); in [16], 38.7 µM (active).
